Laboratory results taken from the supplement of paper PMC11732987, “Enantioselective OTUD7B fragment discovery through chemoproteomics screening and high-throughput optimisation” (Communications Chemistry, 2025).

Experiments:
Assay in all cases: log2 ratio of Biotin-Ahx-Ub-VS probe labelling (fragment/DMSO); higher = less target engagement (more negative = stronger competition), active = hit call of the paper (q ≤ 0.05, log2 ratio ≤ -1)
Conditions in all cases: compound concentration: 200 uM; treatment time: 3 h
USP42 = target: T1, USP42 (UniProt Q9H9J4)
T1 sequence (whole entry): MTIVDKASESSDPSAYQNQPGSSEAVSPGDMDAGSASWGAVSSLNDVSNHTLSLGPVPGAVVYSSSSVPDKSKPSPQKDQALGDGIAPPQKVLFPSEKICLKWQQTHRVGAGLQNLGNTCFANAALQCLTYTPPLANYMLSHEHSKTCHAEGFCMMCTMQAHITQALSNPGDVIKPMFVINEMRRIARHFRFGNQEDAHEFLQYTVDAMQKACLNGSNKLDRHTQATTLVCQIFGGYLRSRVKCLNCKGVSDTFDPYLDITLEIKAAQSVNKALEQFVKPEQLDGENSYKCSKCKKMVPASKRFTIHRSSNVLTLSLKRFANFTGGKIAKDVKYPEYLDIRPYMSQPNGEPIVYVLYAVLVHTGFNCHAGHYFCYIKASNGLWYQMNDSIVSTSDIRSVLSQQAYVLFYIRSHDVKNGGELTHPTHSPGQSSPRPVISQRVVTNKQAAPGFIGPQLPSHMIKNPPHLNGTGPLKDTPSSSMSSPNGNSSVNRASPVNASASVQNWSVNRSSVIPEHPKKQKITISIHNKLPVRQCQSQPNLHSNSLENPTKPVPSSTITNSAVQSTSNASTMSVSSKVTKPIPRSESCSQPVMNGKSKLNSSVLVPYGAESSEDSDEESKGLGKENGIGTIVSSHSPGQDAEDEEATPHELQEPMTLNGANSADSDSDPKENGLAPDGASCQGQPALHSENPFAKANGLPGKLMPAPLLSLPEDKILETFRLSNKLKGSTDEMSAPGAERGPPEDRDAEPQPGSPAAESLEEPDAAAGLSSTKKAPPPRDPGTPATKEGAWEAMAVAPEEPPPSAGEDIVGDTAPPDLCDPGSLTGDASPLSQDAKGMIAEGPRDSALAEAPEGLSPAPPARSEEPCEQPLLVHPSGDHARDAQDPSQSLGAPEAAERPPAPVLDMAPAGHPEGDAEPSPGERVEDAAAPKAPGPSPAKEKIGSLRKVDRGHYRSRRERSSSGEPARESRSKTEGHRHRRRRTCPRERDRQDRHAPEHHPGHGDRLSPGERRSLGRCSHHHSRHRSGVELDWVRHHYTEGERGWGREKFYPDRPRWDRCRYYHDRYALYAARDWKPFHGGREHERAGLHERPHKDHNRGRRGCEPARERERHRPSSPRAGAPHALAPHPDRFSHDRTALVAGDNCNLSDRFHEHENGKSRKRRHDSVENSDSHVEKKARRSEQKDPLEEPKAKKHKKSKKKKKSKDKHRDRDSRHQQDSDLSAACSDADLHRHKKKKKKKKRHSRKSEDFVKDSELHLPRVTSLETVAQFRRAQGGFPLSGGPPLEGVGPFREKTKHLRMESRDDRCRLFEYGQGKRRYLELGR
Method in brief: (§1)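 Triplicate samples of HEK293T lysate, 495 µg each, received fragment at 200 µM or vehicle for 3 h, followed by Biotin-Ahx-Ub-VS (0.5 µM final) for 1 h. After NeutrAvidin enrichment of labelled DUBs and LysC/trypsin digestion, peptides were run by diaPASEF LC-MS/MS. The values are average log2 fragment/vehicle ratios from global-median-normalised Spectronaut label-free quantities, tested by unpaired t-test on proteins having ≥2 unique peptides.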

USP46 = USP46 (UniProt P62068)
Method in brief: as §1

USP47 = target: T2, USP47 (UniProt Q96K76)
T2 sequence (whole entry): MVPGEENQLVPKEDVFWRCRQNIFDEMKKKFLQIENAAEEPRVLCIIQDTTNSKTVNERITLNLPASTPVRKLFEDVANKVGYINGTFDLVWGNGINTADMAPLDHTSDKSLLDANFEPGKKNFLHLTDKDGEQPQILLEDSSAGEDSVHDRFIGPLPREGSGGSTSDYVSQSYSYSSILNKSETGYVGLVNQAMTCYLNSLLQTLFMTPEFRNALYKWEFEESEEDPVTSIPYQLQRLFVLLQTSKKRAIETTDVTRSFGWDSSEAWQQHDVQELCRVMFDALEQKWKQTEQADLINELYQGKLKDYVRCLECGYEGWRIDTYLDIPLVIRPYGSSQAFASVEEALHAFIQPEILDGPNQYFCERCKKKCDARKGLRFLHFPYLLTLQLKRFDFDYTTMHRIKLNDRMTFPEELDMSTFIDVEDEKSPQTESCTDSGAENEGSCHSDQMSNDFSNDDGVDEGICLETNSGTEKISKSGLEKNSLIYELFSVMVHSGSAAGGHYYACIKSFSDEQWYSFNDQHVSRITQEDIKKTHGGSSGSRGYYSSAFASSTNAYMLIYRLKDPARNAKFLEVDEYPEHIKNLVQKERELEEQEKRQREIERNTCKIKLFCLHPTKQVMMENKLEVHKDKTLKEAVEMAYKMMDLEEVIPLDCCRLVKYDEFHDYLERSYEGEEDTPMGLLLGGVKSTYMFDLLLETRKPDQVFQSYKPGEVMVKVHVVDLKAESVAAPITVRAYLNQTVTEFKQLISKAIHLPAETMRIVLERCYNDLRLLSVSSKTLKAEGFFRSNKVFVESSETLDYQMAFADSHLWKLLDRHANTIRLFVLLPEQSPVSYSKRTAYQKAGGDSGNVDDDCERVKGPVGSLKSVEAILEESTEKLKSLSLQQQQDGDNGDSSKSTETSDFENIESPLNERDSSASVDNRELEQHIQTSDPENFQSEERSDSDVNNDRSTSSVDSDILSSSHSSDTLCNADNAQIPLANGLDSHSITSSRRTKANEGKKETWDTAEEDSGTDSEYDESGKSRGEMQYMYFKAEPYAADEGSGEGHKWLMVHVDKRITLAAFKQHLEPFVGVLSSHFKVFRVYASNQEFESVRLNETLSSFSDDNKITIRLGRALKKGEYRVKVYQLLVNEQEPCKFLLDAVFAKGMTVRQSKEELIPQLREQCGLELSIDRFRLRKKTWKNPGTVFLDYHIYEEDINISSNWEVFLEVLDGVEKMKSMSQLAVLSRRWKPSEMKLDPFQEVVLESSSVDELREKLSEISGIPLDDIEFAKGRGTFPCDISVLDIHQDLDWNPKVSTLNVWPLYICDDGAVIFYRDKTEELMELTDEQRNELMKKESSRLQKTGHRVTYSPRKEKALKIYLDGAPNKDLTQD
Method in brief: as §1

USP48 = target: T3, USP48 (UniProt Q86UV5)
T3 sequence (whole entry): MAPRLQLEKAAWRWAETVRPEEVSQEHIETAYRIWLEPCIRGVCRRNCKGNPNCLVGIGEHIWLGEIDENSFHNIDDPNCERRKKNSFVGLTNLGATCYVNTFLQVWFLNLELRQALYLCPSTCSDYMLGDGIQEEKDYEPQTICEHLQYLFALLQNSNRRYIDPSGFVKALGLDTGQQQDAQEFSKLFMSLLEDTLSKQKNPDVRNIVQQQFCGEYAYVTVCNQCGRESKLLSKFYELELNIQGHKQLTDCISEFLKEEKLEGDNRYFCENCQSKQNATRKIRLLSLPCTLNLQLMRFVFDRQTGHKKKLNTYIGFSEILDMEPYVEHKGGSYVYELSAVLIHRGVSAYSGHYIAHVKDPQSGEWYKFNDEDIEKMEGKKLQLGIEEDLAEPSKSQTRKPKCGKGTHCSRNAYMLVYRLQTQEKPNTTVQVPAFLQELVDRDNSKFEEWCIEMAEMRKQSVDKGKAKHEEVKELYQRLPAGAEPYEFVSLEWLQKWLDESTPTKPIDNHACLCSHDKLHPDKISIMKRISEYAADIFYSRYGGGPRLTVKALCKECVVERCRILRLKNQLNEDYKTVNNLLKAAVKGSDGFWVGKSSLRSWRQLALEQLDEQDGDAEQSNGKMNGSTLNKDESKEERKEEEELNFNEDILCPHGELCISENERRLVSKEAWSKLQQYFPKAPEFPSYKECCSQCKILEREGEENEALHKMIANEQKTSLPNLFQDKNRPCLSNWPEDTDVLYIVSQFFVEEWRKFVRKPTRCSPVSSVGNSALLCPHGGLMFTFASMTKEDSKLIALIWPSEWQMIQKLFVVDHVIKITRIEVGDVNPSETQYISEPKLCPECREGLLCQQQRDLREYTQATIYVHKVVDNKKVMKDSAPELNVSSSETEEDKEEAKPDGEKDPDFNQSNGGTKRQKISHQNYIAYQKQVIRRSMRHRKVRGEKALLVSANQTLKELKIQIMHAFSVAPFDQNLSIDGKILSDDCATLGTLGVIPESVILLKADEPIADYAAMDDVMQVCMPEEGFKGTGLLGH
Method in brief: as §1

USP5 = target: T4, USP5 (UniProt P45974)
T4 sequence (whole entry): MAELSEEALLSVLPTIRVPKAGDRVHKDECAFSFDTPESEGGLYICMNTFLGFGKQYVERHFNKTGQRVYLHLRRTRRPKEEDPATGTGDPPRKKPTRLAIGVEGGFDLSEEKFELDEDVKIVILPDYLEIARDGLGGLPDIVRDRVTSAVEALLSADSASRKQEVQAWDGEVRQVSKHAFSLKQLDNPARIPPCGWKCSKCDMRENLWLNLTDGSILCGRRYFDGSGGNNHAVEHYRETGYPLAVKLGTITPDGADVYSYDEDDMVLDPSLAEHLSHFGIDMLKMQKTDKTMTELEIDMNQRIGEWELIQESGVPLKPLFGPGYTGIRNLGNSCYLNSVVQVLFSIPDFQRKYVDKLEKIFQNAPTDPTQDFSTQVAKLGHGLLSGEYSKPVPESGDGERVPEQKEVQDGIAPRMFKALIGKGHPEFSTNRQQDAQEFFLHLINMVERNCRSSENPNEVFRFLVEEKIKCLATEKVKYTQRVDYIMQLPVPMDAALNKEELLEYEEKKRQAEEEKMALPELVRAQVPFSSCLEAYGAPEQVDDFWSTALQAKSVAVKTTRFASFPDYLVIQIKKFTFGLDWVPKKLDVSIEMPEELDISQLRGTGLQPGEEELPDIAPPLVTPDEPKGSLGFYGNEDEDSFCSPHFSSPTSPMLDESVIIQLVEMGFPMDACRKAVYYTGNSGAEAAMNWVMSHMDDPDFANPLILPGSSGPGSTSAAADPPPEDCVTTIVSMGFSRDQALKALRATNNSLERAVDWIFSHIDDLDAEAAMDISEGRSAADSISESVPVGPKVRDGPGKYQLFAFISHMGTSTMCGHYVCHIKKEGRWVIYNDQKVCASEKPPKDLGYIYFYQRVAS
Method in brief: as §1

USP54 = USP54 (UniProt Q70EL1)
Method in brief: as §1

USP7 = USP7 (UniProt Q93009)
Method in brief: as §1

USP8 = target: T5, USP8 (UniProt P40818)
T5 sequence (whole entry): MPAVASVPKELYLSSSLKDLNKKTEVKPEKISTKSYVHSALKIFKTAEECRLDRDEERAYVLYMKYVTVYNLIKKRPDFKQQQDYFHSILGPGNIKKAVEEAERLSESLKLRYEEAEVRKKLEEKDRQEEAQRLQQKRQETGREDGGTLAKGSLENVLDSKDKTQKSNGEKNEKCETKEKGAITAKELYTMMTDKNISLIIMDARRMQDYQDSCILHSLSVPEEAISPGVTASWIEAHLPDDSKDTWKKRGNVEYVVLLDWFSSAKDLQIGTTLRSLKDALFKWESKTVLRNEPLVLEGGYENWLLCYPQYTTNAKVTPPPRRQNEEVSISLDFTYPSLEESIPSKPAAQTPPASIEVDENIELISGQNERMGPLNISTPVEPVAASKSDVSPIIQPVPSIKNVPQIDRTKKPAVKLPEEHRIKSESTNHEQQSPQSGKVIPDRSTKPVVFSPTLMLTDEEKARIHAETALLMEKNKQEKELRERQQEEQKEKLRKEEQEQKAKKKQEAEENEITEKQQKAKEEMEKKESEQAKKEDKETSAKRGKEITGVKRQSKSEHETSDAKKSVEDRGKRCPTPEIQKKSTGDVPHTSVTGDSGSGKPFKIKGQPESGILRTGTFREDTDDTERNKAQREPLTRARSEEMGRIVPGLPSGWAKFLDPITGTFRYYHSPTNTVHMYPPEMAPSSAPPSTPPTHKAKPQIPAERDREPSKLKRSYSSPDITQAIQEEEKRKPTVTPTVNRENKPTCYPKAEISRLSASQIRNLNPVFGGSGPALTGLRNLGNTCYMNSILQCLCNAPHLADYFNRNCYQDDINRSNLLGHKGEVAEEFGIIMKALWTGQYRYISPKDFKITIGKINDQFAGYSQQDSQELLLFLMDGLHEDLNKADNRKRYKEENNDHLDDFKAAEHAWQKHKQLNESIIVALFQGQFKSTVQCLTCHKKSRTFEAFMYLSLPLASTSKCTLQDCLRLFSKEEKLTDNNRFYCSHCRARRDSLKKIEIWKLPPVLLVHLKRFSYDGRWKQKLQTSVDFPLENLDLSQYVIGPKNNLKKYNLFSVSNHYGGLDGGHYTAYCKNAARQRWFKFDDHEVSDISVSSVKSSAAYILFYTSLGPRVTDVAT
Method in brief: as §1

USP9X = USP9X (UniProt Q93008)
Method in brief: as §1

UniProt O00487 = target: UniProt O00487
Method in brief: as §1

Measured: log2 ratio of Biotin-Ahx-Ub-VS probe labelling

Chain of USP54 (Q70EL1 whole entry): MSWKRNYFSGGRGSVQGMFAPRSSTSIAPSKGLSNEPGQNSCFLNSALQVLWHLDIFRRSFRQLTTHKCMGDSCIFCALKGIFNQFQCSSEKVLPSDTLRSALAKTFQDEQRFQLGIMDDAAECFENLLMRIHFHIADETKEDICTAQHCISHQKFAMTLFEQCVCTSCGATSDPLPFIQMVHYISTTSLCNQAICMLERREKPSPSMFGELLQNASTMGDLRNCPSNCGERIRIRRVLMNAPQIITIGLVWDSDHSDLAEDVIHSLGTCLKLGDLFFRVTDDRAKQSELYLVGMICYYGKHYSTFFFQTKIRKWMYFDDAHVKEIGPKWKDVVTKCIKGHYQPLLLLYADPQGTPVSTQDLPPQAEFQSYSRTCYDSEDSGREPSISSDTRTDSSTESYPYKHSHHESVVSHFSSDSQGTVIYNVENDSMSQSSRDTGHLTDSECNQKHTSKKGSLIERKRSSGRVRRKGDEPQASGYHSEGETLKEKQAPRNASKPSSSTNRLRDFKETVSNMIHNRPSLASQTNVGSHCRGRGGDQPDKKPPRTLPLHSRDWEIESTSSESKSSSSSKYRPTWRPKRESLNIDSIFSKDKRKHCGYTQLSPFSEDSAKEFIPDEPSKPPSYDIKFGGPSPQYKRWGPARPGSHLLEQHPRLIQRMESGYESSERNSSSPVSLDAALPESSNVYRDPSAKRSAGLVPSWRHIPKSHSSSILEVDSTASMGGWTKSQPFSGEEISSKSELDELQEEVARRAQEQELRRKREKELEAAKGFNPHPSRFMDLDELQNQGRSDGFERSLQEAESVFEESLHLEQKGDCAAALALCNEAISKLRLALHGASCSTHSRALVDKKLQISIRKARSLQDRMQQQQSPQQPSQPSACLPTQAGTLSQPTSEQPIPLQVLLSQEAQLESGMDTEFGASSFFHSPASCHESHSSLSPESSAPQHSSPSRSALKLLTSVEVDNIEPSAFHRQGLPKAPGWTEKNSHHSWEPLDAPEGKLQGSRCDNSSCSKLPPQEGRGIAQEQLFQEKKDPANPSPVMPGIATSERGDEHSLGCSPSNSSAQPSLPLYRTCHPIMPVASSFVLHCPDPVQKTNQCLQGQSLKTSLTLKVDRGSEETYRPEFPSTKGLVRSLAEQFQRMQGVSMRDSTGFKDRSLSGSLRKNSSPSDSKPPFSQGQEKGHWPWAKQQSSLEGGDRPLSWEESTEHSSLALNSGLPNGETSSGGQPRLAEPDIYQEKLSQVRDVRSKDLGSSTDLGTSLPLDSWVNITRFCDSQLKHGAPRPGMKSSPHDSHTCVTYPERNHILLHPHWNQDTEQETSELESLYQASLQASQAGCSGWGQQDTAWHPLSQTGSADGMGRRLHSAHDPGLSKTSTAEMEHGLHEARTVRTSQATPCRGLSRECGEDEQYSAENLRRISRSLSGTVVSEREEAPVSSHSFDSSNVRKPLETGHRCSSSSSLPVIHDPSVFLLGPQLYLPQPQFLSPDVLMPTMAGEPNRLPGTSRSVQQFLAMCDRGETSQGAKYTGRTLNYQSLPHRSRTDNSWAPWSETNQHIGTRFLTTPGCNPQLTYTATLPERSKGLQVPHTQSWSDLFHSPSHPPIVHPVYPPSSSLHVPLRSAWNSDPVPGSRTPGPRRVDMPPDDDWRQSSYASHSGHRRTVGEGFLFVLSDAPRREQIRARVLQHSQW
Chain of UniProt O00487 (O00487 whole entry): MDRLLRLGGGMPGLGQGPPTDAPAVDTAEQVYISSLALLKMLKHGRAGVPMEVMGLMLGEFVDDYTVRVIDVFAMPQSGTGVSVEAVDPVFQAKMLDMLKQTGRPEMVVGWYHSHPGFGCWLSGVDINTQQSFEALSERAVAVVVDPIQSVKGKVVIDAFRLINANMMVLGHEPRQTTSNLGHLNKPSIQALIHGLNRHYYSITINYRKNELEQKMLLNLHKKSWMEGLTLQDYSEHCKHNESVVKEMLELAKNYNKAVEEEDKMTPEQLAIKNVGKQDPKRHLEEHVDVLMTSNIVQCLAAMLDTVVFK
Chain of USP9X (Q93008 whole entry): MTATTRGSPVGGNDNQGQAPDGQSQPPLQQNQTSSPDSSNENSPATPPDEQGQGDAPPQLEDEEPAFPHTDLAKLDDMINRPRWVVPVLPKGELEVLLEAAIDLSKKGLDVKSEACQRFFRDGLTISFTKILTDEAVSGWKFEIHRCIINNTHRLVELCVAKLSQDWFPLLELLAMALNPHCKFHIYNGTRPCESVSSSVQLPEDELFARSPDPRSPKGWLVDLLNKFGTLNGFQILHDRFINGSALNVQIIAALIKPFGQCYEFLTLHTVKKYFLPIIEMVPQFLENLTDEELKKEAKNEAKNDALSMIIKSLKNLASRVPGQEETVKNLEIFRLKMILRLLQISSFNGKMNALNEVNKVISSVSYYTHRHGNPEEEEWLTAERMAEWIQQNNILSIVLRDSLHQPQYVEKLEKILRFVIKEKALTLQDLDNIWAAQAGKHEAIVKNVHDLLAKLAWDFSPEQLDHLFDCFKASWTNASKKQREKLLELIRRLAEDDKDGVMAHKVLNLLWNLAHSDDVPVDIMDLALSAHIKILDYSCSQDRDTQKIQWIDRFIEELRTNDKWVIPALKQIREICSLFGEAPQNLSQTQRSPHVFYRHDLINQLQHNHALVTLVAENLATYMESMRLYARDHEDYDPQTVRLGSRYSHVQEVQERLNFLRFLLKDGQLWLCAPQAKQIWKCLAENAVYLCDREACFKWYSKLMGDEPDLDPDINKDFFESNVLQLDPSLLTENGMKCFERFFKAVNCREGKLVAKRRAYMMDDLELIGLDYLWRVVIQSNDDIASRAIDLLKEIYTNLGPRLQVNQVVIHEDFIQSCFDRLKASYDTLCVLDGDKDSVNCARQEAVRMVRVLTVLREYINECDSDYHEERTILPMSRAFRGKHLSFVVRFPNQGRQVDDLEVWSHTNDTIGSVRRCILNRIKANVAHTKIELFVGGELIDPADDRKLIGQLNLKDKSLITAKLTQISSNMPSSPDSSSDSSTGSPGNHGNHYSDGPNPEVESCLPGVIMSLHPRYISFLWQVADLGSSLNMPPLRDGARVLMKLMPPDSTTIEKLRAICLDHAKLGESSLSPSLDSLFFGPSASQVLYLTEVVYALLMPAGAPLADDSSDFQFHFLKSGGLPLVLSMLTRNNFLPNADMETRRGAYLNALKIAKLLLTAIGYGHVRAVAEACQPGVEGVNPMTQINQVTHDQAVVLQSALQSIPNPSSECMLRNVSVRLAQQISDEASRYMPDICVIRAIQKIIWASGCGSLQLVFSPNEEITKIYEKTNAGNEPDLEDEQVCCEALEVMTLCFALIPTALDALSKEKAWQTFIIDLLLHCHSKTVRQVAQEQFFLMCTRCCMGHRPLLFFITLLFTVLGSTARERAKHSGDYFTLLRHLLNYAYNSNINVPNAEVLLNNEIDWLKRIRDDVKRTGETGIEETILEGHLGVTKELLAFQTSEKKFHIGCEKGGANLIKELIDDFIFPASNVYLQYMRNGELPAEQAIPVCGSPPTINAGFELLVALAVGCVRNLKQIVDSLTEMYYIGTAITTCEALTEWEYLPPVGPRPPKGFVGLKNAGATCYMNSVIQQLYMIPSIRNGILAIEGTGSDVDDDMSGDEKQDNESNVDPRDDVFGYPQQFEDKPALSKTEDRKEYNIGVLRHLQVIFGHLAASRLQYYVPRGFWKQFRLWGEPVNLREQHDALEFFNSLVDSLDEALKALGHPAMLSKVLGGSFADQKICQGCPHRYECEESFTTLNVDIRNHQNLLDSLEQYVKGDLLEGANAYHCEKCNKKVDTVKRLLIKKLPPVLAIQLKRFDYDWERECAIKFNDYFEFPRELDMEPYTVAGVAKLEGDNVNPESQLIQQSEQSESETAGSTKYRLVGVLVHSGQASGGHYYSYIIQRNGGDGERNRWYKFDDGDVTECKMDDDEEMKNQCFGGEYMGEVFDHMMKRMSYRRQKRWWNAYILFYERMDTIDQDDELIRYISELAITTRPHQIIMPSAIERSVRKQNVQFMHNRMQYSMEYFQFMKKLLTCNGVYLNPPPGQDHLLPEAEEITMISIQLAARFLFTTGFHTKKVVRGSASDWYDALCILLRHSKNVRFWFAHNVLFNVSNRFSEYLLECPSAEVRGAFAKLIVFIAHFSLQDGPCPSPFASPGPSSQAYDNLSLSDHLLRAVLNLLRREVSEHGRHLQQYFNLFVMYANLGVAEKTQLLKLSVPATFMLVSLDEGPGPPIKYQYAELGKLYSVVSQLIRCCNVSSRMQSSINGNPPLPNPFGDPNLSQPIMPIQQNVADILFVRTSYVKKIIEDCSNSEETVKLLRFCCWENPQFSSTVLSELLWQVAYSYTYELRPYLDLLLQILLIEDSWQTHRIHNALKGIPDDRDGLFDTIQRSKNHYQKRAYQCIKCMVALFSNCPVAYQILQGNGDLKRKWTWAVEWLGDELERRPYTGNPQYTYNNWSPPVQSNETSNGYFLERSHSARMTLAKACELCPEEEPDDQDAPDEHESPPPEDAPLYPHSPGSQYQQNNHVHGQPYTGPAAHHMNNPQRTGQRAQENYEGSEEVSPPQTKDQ
Chain of USP46 (P62068 whole entry): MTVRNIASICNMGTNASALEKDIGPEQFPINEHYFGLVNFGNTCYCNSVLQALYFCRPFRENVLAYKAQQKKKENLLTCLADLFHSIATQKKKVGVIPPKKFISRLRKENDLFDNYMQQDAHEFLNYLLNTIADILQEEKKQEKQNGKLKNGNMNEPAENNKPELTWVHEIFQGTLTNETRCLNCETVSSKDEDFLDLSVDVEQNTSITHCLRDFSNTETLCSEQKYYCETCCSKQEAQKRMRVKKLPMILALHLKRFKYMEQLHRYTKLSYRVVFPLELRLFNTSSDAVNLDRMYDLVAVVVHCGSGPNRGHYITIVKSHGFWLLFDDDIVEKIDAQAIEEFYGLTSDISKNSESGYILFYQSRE

O=C(CCl)Nc1ccccc1C(F)(F)F
inactive: USP42 0.398 | USP46 0.0498 | USP47 -0.374 | USP48 -0.257 | USP5 -0.323 | USP54 0.637 | USP7 -0.404 | USP8 -0.029 | USP9X -0.0415 | UniProt O00487 -0.162
